SW480 rerep = inducers of DNA re-replication in SW480 colon cancer cells | Potency, µM (top dose mostly 46.1 µM), without a hit: at the top dose re-replication activation, most hits filed as activators | 340,000 compounds, 1.8% hits | SW480 DNA re-replication, Hoechst DNA content imaging, 48 h | AID 624297; also: % of control where 0% means no effect; nearly all actives have a fitted effect of over 55% in size
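Per well, 250 cells were exposed to pinned compound for 48 hr. Nuclear DNA was visualised with Hoechst (40 min, 37 C) and total object intensity recorded by fluorescence scanning.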
a7 integrin act = activators of alpha7 integrin expression for muscular dystrophy. alpha7betagal myoblasts, beta-gal FDG fluorescence, 48 h. Potency, µM (doses to about 38.3 µM), for inactives: top-dose activation, hits mostly activators. 350,000 compounds, 0.064% hits. AID 624291;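 also: 100% = response of the positive control SU9516; nearly all actives have a fitted effect of over 60% in size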
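Alpha7betagal+/- myoblasts (passage 13) were plated 16-24 hr, then exposed to compounds (1:260 dilution of DMSO stock) for 48 hours at 37C. After MPER lysis, β-galactosidase reporter activity was read as FDG fluorescence (ex 480/em 540) after 30 minutes.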
AT treatment = potential ataxia-telangiectasia treatment | F2112 A-T fibroblasts, KAP-1 phosphorylation AlphaLISA; neocarzinostatin DNA damage 30 min before lysis | Potency, µM (doses to about 57.5 µM), without a hit: at the highest dose activation, most hits filed as activators | 320,000 compounds, 0.19% hits | AID 485349; also: % of control where 0% means no effect; nearly all actives have a fitted effect of over 45% in size
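ATM-like activity read as KAP-1 phosphorylation via AlphaLISA donor/acceptor antibody pairs after lysis and 6 hr at 25C. Cells were ATM-null patient fibroblasts (F2112, hTERT), dosed 60 min, then exposed to the DSB inducer NCS for 30 min.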
Mito fusion act = mitochondrial division inhibition or fusion activation; S. cerevisiae fusion-defective mutant growth rescue, CellTiterGlo 48 h; Potency, µM (titrated, usually from 46.1 µM), for inactives: at the top dose growth rescue (activation), usual class: activators; 320,000 compounds, 0.23% hits; also: % of control where 0% means no effect; nearly all actives have a fitted effect of over 45% in size
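Compounds are tested for their ability to restore growth of mitochondrial fusion-defective yeast strains at non-permissive 37C in YPEG medium over 48 hours. Viability is quantified by luciferase luminescence.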
MCF10A rerep = inducers of DNA re-replication in MCF 10A breast cells. Potency, µM (series often up to 46.1 µM), for the others: at the top dose activity, positive = re-replication, hits mostly activators. MCF 10A DNA re-replication, Hoechst nuclear intensity, 48 h. AID 624296. 350,000 compounds, 2.9% hits; also: % of control where 0% means no effect; nearly all actives have a fitted effect of over 50% in size
* hit, by the source's call; u = inconclusive; x = not tested or not shown; ! = not confirmed by another sample; [ ] = dose if it differs, or a comment. Hits are enriched below; roughly 4.2% of the tested compounds scored in any of these assays. Calls follow the shape of the dose curve; as a rule, active = well fitted activation curve with a large enough effect; inconclusive = small, poorly fitted or top-dose-only effect; inactive = no such curve, though single readings can be large or run the other way. Potency is read from the fitted curve at half-maximal effect.

SMILES	SW480 rerep	a7 integrin act	AT treatment	Mito fusion act	MCF10A rerep
COc1cc2c(c(OC)c1O)-c1ccc(OC)c(=O)cc1C(NC(=O)C(F)(F)F)CC2 (stereo unspecified)	0.12µM*	15%	x	x	u
COC(COC(N)=O)C1=C(N2CC2)C(=O)C(C)=C(N2CC2)C1=O (stereo unspecified)	u	-53%	x	x	u
CCN(CC)c1ccc(/C=C/[N+](=O)[O-])cc1	u	-61%	29%	-10%	u
NC(=O)CI	x	x	x	-37%	x
O=P(O)(O)COc1ccccc1O	4.6µM*	u	-12%	2%	u
CC(C)(C)C(O)C(Oc1ccc(Cl)cc1)n1cncn1 (stereo unspecified)	-113%	x	-5%	35µM*	7%
COc1cccc(OC)c1C1=NCC(=O)Nc2c1oc1ccc(Br)cc21	0.65µM*	0%	7%	u	u
CC1CCC(C(C)C)C(OC(=O)c2ccccc2N)C1 (stereo unspecified)	-3%	x	x	x	19µM*
COc1cc2c(c(OC)c1OC)-c1ccc(C(=O)O)cc1[C@@H](NC(C)=O)CC2	-1%	x	x	x	-1%
OC(CN1CC=C(c2ccccc2)CC1)c1ccccc1 (stereo unspecified)	23%	-20%	2%	4%	-6%
Cc1ccccc1CN1Cc2cnnn2-c2ccccc2C1C#N (stereo unspecified)	u	-39%	x	x	6.5µM*
O=C1NC(=O)N(Cc2ccccc2)C(=O)/C1=C/C=C/c1ccco1	18µM*	-37%	21%	0%	4.1µM*
NC(N)=NS(=O)(=O)c1ccc(N)cc1	-23%	x	-10%	-2%	u
Cc1ccc(S(=O)(=O)NN)c(C)c1N1CCCC1=O	-8%	u	1%	-5%	-2%
CC(C)c1ccc(N2C(=O)NC(=O)/C(=C\c3cnc(-c4ccccc4)nc3)C2=O)cc1	-3%	18%	-4%	3%	4%
C=C1N2CCC(CC2)C1(O)c1ccc(C)cc1 (stereo unspecified)	-4%	9%	2%	-6%	5%
Cc1cc(C)c(Cn2c(C(=O)O)c(C=O)c3ccccc32)c(C)c1	u	3%	9%	0%	6.5µM*
OC(COCc1ccc(Cl)cc1)CN1CC=C(c2ccccc2)CC1 (stereo unspecified)	25%	6%	13%	11%	15µM*
C=CCn1c(=O)c(C=Nc2c(OC)cccc2[N+](=O)[O-])c(O)n(CCCC)c1=O	u	4%	0%	-5%	7.3µM*
CC1CN(C(=O)c2ccc(S(=O)(=O)Nc3ccccc3F)cc2)CC(C)O1 (stereo unspecified)	-70%	10%	-1%	0%	-1%
C[CH2][Hg][S]c1ccccc1C(=O)O	6µM*	x	x	x	0.92µM*
C[C@H](N)[C@@H](O)c1ccccc1	-6%[20.6 µM]	x	x	x	-6%[20.6 µM]
C[C@H]1CCC/C=C/[C@@H]2C[C@H](O)C[C@H]2[C@H](O)/C=C/C(=O)O1	u	x	-8%	9%	0.65µM*!
CCCC12CN3CCN(CC(C3)/C1=N\NC(=O)c1ccncc1)C2	5.8µM*	u	8%	-1%	-4%
CCN(CC)Cc1cc(Nc2ccnc3cc(Cl)ccc23)ccc1O	-14%	x	-4%	2%	u
SMILES	SW480 rerep	a7 integrin act	AT treatment	Mito fusion act	MCF10A rerep
c1cc2c(c(N3CCNCC3)c1)OCCO2	-1%	x	x	x	4%
O=C(c1ccc(CNS(=O)(=O)c2ccccc2)cc1)N1CCC2(CC1)OCCO2	1%	15%	x	12%	8%
Nc1nc(N)nc(NC2CC2)n1	1%	x	x	x	3%
CCN(CC)c1ccc2c(cc1=O)[C@@H](NC)CCc1cc(OC)c(OC)c(OC)c1-2	1µM*	-19%	-1%	10%	1.3µM*
O=Cc1c(C(=O)O)n(Cc2ccccc2Cl)c2ccccc12	-12%	23%	-3%	5%	-2%
S=C=S	-4%	x	x	x	-2%
CC(C)(C)c1nc(N2CCN(C(=O)c3ccco3)CC2)c2nnn(Cc3ccccc3Cl)c2n1	10%	-50%	1%	3%	18µM*
CC(=NCCc1c[nH]c2ccccc12)c1c(O)n(Cc2ccccc2)c(=O)[nH]c1=O	15µM*	0%	32µM*	-3%	u
O=[N+]([O-])/C=C/c1c(Cl)cccc1Cl	6.5µM*	-8%	x	x	3.7µM*
CN(CC=CCN(C)P(=S)(N1CC1)N1CC1)P(=S)(N1CC1)N1CC1	u	-10%	x	x	13µM*
CCC12CN3CCN(CC(C3)/C1=N/NC(=O)c1ccncc1)C2	u	2%	-3%	2%[9.22 µM]	14%
CC(C(=O)c1ccc(Cl)cc1Cl)n1cncn1 (stereo unspecified)	-7%	17%	-1%	8%	-1%
O=C(c1ccc(CNS(=O)(=O)c2ccc(Br)cc2)cc1)N1CCC2(CC1)OCCO2	0.58µM*!	-8%	1%	-10%	u
C[N+]12CCC(CC1)[C@@H](OC(=O)C(O)(c1ccccc1)c1ccccc1)C2	-5%[20.6 µM]	x	x	x	-5%[20.6 µM]
COc1cc2c(c(OC)c1OC)-c1ccc(OC)c(=O)cc1[C@@H](NC(C)=O)CC2	0.0046µM*	x	-4%	-12%	0.042µM*
Cn1c(=O)oc2cc(S(=O)(=O)N3CCCc4ccccc43)ccc21	u	-43%	1%	-3%	2.6µM*
CCCCCC(O)C1C(=O)OC(C)C(O)\C=C/C=C\C=C/C=C\C=C(\C)C(O)C(O)C(O)CC(O)CC(O)CC(O)CC(O)CC1O (stereo unspecified)	-8%	x	x	x	5%
CC(=O)OCC1=C(C(=O)O)N2C(=O)[C@@H](NC(=O)CCC[C@@H](N)C(=O)O)[C@H]2SC1	x	x	x	4%	x
Cc1cccc(C(=O)NC2CC3CCCC(C2)N3Cc2ccccc2)c1 (stereo unspecified)	u	5%	-2%	2%	-14%
C=C1C(O)(c2ccccc2)C2CC[N+]1(C)CC2 (stereo unspecified)	1.2µM*	25%	-3%	1%	u
CC(C)c1ccc(N2C(=O)NC(=O)/C(=C\C=C\c3ccco3)C2=O)cc1	21µM*	0%	-6%	23%	3.7µM*
C[C@H]1COC(=O)[C@@H](Cc2ccc(F)cc2)CC/C=C/C[C@H](CC(=O)N(CCO)Cc2ccccc2)C(=O)N1	-4%	-5%	8%	x	10%
O=C1CN=C(c2ccccc2)c2oc3ccc(Br)cc3c2N1	0%	0%	3%	3%	9%
COc1cc2c(c(OC)c1OC)-c1ccc(O)c(=O)cc1[C@@H](N)CC2	6%	-23%	-8%	-5%	-1%
CO[C@@H](COC(N)=O)C1=C(N2CC2)C(=O)C(C)=C(N2CC2)C1=O	u	x	x	x	4.7µM*
C=CCN1CCc2cccc3c2[C@H]1Cc1ccc(O)c(O)c1-3	u	-31%	10%	4.1µM*!	12%
